Consider 18 compounds from PubChem BioAssay (NCI).

The nature of assay [1]: NCI Yeast Anticancer Drug Screen. Data for the rad50 strain (AID 155).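 Further: 0% = growth of vehicle-only cultures of the same strain.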 To be noted: S. cerevisiae rad50 strain growth inhibition; at 50.0 µM; hits give high values. The essentials:
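Relative growth inhibition (compound vs vehicle) was measured in yeast with a defined repair-gene alteration.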

The nature of assay [2]: NCI Yeast Anticancer Drug Screen. Data for the mec2-1 strain (AID 157). To be noted: S. cerevisiae mec2-1 strain, at 50.0 µM, hits give high values. The essentials: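 Yeast mec2-1 mutant treated with compound. Readout: growth inhibition vs vehicle controls.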
Assay [3] is described as follows: NCI Yeast Anticancer Drug Screen. Data for the sgs1 mgt1 strain (AID 161).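 Further: 0% = growth of cultures given vehicle only.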 To be noted: S. cerevisiae sgs1 mgt1 strain, at 50.0 µM, hits give high values. Summed up:
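Read-out: growth inhibition vs vehicle controls. Cells: mutant yeast strain deficient in DNA damage repair.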

Assay [4] can be described thus: NCI Yeast Anticancer Drug Screen. Data for the cln2 rad14 strain (AID 165).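 Further: 0% = growth equal to vehicle treated cultures.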 To be noted: S. cerevisiae cln2 rad14 strain, at 50.0 µM, hits give high values. Summed up:
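cln2 rad14 yeast strain; compound exposure; growth inhibition read vs vehicle controls.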

The nature of assay [5]: NCI Yeast Anticancer Drug Screen. Data for the bub3 strain (AID 167). To be noted: S. cerevisiae bub3 mutant strain, at 50.0 µM, hits give high values. The essentials:
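Screening used yeast with an engineered genetic alteration affecting cell cycle control. Compound-exposed cultures were compared with vehicle cultures, and reduced growth was taken as inhibition.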

A short description of assay [6]: NCI Yeast Anticancer Drug Screen. Data for the mlh1 rad18 strain (AID 175). To be noted: S. cerevisiae mlh1 rad18 strain growth inhibition; at 50.0 µM; hits give high values. The essentials:
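Yeast w/ defined DNA-repair lesions; compound exposure; growth vs vehicle controls → % inhibition.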

This is part of a sample that, as a whole, favours compounds with a hit. Of some 79,000 tested, about 15% had one in any assay. Unmarked numbers belong to inactive results. Active and inactive are the calls of the source. No stated cut-off is given here; in the data, active means growth inhibition above about 70%; inactive means the rest.

`C#[C][Sn]([CH2]CCC)([CH2]CCC)[CH2]CCC`: the growth inhibition in assay [1] is 99% (active); in assay [2], 99.5% (active); in assay [3] it was 99.2% (active); in assay [4], 99.1% (active); in assay [5], 99.3% (active); in assay [6], 99.2% (active).
As to `O=P(O)(O)SP(=O)(O)O.[Zn+2]`, the growth inhibition was -20.9% in assay [1]; 9.55% in assay [2]; -15.8% in assay [3]; -8.7% in assay [4]; -12.6% in assay [5]; -1.35% in assay [6].
On to `CC(C)(C)c1ccc2c(cc[n+]3ccccc23)c1`, for which the growth inhibition in assay [1] is -9.05%; in assay [2], -6.85%; in assay [3] it was 2.05%; in assay [4], 4.05%; in assay [5], 2.35%; in assay [6], -11.9%.
With `O=N[O-].O=N[O-].[NH2-].[NH2-].[NH2-].[NH2-].[Ni]`, the growth inhibition was 0.55% in assay [1]; 7% in assay [2]; 19.6% in assay [3]; -48.7% in assay [4]; -14.8% in assay [5]; 13.3% in assay [6].
For the compound `CCC1(CCSC#N)C(=O)NC(=O)NC1=O`, the growth inhibition is -7.55% in assay [1]; -8.6% in assay [2]; 11.2% in assay [3]; -14.9% in assay [4]; -3.3% in assay [5]; 3.85% in assay [6].
As to `CCCCCCCBr`, the growth inhibition was -21.5% in assay [1]; 9% in assay [2]; 3.1% in assay [3]; 0.6% in assay [4]; -5.45% in assay [5]; 15.3% in assay [6].
For `COc1cc(N=Nc2ccc([N+](=O)[O-])cc2)ccc1N(CCCl)CCCl`, the growth inhibition in assay [1] was -8.55%; in assay [2] it was -13.2%; in assay [3], -16.9%; in assay [4], 11.2%; in assay [5], -10.6%; in assay [6], 12.8%.
Consider `NNc1ccc([N+](=O)[O-])cc1`, for which the growth inhibition in assay [1] was 23.9%; in assay [2] it was 26.3%; in assay [3] it was 40.9%; in assay [4], -10.3%; in assay [5] it was 54.9%; in assay [6], 51.6%.
On to `CNC1(c2ccc(F)cc2)CCCCC1`, for which the growth inhibition in assay [1] is -15.8%; in assay [2], -23.1%; in assay [3], -11.5%; in assay [4], 8.05%; in assay [5] it was -13.8%; in assay [6], -30.8%.
In the case of `COc1cc2cc(c1Cl)N(C)C(=O)CC(OC(=O)C(C)C)C1(C)OC1C(C)C1CC(O)(NC(=O)O1)C(OC)/C=C/C=C(C)C2` (stereo not drawn), the growth inhibition in assay [1] was -15.9%; in assay [2], -9.9%; in assay [3], -19.4%; in assay [4], -22.8%; in assay [5] it was -21.2%; in assay [6] it was -3.7%.
As to `O=Cc1ccccc1O.O=Cc1ccccc1O.O=Cc1ccccc1O.[La]`, the growth inhibition was -1.05% in assay [1]; -6.95% in assay [2]; 4.7% in assay [3]; -10.1% in assay [4]; 4.8% in assay [5]; 16.9% in assay [6].
Consider `CC(=N/O)/C(C)=N\O`, for which the growth inhibition in assay [1] is 21%; in assay [2] it was 14.8%; in assay [3], 5.7%; in assay [4] it was 13.4%; in assay [5], -0.4%; in assay [6], 40.3%.
As to `O=S(=O)(c1ccc(O)cc1)c1ccccc1O`, the growth inhibition in assay [1] was -1.95%; in assay [2], -6.35%; in assay [3] it was 15.2%; in assay [4], 3.75%; in assay [5], 0.6%; in assay [6] it was 28.9%.
Take `CCCCOCCOP(=O)(OCCOCCCC)OCCOCCCC`: the growth inhibition in assay [1] is 7.85%; in assay [2], -15.2%; in assay [3], 2%; in assay [4], -14.8%; in assay [5] it was -39%; in assay [6] it was -28.4%.
Turning to `CCC1(CCC(C)C)C(=O)NC(=NCCCC(N)C(=O)O)NC1=O` (stereo not drawn), the growth inhibition in assay [1] was 11.1%; in assay [2], -0.35%; in assay [3], 7.6%; in assay [4], 30.3%; in assay [5], 3.25%; in assay [6], 13.1%.
On to `NCCN.O=C([O-])[O-].O=C([O-])[O-].[Co+3].[K+]`, for which the growth inhibition in assay [1] was 1.5%; in assay [2], 4.6%; in assay [3] it was 5.2%; in assay [4] it was 13.2%; in assay [5], -8.9%; in assay [6], -5.55%.
Consider `CNC(=O)CCl`, for which the growth inhibition is 5.65% in assay [1]; 3.4% in assay [2]; -0.45% in assay [3]; -7.15% in assay [4]; -0.75% in assay [5]; 6.4% in assay [6].
Turning to `Cc1ccc2[nH]c(=S)n(-c3cccc(C(F)(F)F)c3)c(=O)c2c1`, the growth inhibition in assay [1] was 17.8%; in assay [2], 6.35%; in assay [3], 21.4%; in assay [4] it was 20.7%; in assay [5], 22.6%; in assay [6], 16.5%.
